Results from PubChem BioAssay (NCI).
About 83,000 compounds went through this panel and 20% of them were active in at least one assay; those are over-represented in the sample as a whole.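 Single-dose data. Exposure time 48 hours. Values below 10 considered active.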 Activity calls are given as the source filed them.

Assays:
Assay in all cases: NCI-60 one-dose screen, 48 h (100 = growth as untreated, 0 = no growth, -100 = all killed)
Details in all cases: 10 µM
[1] = tested on: 786-0 renal
[2] = tested on: MALME-3M melanoma
[3] = tested on: UACC-257 melanoma
[4] = tested on: SN12C renal
[5] = tested on: TK-10 renal
[6] = tested on: ACHN renal
[7] = tested on: CAKI-1 renal
[8] = tested on: A498 renal
[9] = tested on: RPMI-8226 leukemia
[10] = tested on: OVCAR-8 ovarian
[11] = tested on: OVCAR-4 ovarian
[12] = tested on: SK-OV-3 ovarian
[13] = tested on: IGROV1 ovarian
[14] = tested on: OVCAR-3 ovarian
[15] = tested on: BT-549 breast
[16] = tested on: MDA-MB-435 melanoma
[17] = tested on: MCF7 breast
[18] = tested on: HCT-116 colon
[19] = tested on: HCC-2998 colon
[20] = tested on: KM12 colon

Measured: growth

COc1cc(OC)c(S(=O)(=O)N(CCCl)CCCl)cc1C(=O)/C=C/c1cc(OC)c(OC)c(OC)c1
active: [1] -59.7% | [2] -15.6% | [3] -60% | [4] 8.6% | [5] 3.84% | [6] 2.37% | [7] -5.59% | [8] -0.926% | [9] -24.3% | [10] 9.85% | [12] 9.62% | [13] 0.296% | [14] -3.7% | [15] -84.7% | [16] -31.5% | [17] -39.2% | [18] -87.7% | [19] -91.1% | [20] -61.2%
inactive: [11] 23.2%

CC12OOC(C)(OO1)C2CCC(=O)OCCNc1ccnc2cc(Cl)ccc12 (stereo not given)
active: [1] -29.3% | [2] -73% | [6] -93.8% | [7] -79.4% | [9] 8.42% | [11] -39.8% | [14] -65.9% | [18] 0.954%
inactive: [3] 82.1% | [4] 84.3% | [5] 66.3% | [8] 109% | [10] 68% | [12] 95.9% | [13] 39.7% | [15] 93.1% | [16] 31.3% | [17] 24.2% | [19] 88.5% | [20] 60.6%

COc1cc2cc(C(=O)N3C[C@@H](CCl)c4c3cc(OC(=O)N3CCN(C(=O)CCC(=O)N5CCN(C)CC5)[C@@H]5CSSC[C@@H]53)c3ccccc43)[nH]c2c(OC)c1OC
active: [1] -80.9% | [2] -99.3% | [3] -71.7% | [4] -37.7% | [5] 5.55% | [6] -31.6% | [8] -10.8% | [9] 6.09% | [10] -32.1% | [11] -6.42% | [12] 3.05% | [13] -50.7% | [15] -81.3% | [16] 3.09% | [17] -92.4% | [18] -77.5% | [19] -99.1% | [20] -74.6%
inactive: [7] 13.9% | [14] 16.4%

COC(=O)CCn1c(-c2ccc(-n3cc(-c4ccc(O[C@H]5O[C@@H]6OC7(C)CC[C@H]8[C@H](C)CC[C@@H]([C@H]5C)[C@@]68OO7)cc4)nn3)cc2)nc2ccccc21
inactive: [1] 32.3% | [3] 27.9% | [4] 16.3% | [5] 30.4% | [7] 13.7% | [8] 74.4% | [9] 20.3% | [11] 34.2% | [12] 33.1% | [13] 21.7% | [14] 20.4% | [16] 24.5% | [17] 11.1% | [18] 11.6% | [19] 38.5% | [20] 18%
active: [2] 0.0576% | [6] 8.18% | [10] 9.58% | [15] -7.77%

COC(=O)C[C@](O)(CCC(C)C)C(=O)O[C@@H]1C(OC)=C[C@]23CCCN2CCc2cc4c(cc2[C@H]13)OCO4
active: [1] -46.8% | [2] -90.9% | [3] -66.7% | [4] -26.7% | [5] -23.8% | [6] -25.1% | [7] -13.1% | [8] -46.5% | [9] -30.2% | [10] -62.9% | [11] -42.4% | [12] -25.6% | [13] -29.3% | [14] -26.9% | [15] -42% | [16] -84% | [17] -19.4% | [18] -27.5% | [19] -89.9% | [20] -20.8%

CCC[Se]C(=O)c1ccc(C(=O)[Se]CCC)s1
inactive: [11] 55.6%
active: [1] 2.15% | [2] -82.4% | [3] -53.7% | [4] -75% | [5] -79.8% | [6] -63.3% | [7] -78.1% | [8] -64.9% | [9] -5.8% | [10] -51.1% | [12] -31.1% | [13] -67.3% | [14] -47.6% | [15] -86.4% | [16] -61% | [17] -34.6% | [18] -56% | [19] -8.78% | [20] 5.4%

CC(C)N=C([Se])NC(=O)c1ccccc1
active: [1] -93.6% | [2] -24.7% | [3] -36.2% | [4] -59.8% | [5] -71.2% | [6] -51.2% | [7] -80.7% | [8] -29.4% | [9] 0.145% | [10] -65.2% | [11] 3.7% | [12] -57.2% | [13] -54.5% | [14] -61% | [17] -29.1% | [18] 1.38% | [19] -35.5% | [20] -8.34%
inactive: [15] 40.6% | [16] 22.5%

O=C(NC([Se])=NC1CCCCC1)c1ccc2c(c1)OCO2
inactive: [1] 44.1% | [2] 57.3% | [3] 50.5% | [4] 51.9% | [5] 55.5% | [6] 17% | [7] 39.6% | [8] 31.3% | [9] 63% | [10] 37.7% | [11] 70.5% | [13] 43.6% | [14] 25.3% | [15] 96.7% | [16] 86.4% | [17] 81.6% | [18] 24.7% | [19] 74.1% | [20] 32.4%
active: [12] 8.53%

O=C(/C=C/c1ccccc1)c1nc2ccccc2n1Cc1ccc(F)cc1
active: [1] -88.3% | [2] -28.3% | [3] -1.28% | [4] -5.26% | [5] -14.3% | [6] -55% | [9] -38% | [10] 4.71% | [13] -32.9% | [14] -47.5% | [15] -65% | [16] -29.3% | [17] -32.7% | [18] -87.4% | [19] -95.8% | [20] -41.3%
inactive: [7] 31.2% | [8] 106% | [11] 47.7% | [12] 64.9%

CC(C)C[C@H](NC(=O)CNC(=O)C[C@H]1O[C@@H]2OC3(C)CC[C@H]4[C@H](C)CC[C@@H]([C@H]1C)[C@@]24OO3)B(O)O
inactive: [1] 21% | [5] 12.1% | [7] 19.2% | [8] 43.1% | [11] 22.1% | [12] 41.6% | [17] 19.1%
active: [2] -56.5% | [3] -56.9% | [4] -53.1% | [6] 7.48% | [9] -14.5% | [10] 5.76% | [13] 2.58% | [14] -12.4% | [15] -83.5% | [16] -61.2% | [18] -72.3% | [19] -95.1% | [20] -15.4%

CC[C@]12C=CCN3CC[C@@]4(c5ccc(OC)cc5N(C)[C@H]4[C@@](O)(C(=O)OC)[C@@H]1OC(=O)CCC[P+](c1ccc(F)cc1)(c1ccc(F)cc1)c1ccc(F)cc1)[C@@H]32
inactive: [1] 80.9% | [4] 16.6% | [5] 63.9% | [6] 101% | [7] 73.1% | [8] 101% | [9] 24.4% | [10] 28% | [11] 48.6% | [12] 54.7% | [14] 21.1% | [18] 32.2% | [19] 22.4% | [20] 21.3%
active: [2] -32.6% | [3] -34.3% | [13] -15% | [15] -9.4% | [16] 6.69% | [17] 7.7%

COc1ccc(/C=C/C(=O)c2nc3ccccc3n2Cc2ccc(Br)cc2)cc1
inactive: [1] 64.7% | [2] 73.1% | [3] 72.3% | [4] 90.4% | [5] 110% | [6] 77.5% | [7] 68% | [8] 122% | [9] 22.5% | [10] 77.5% | [11] 66.1% | [12] 91.7% | [13] 65.8% | [14] 60% | [15] 70.3% | [16] 61.1% | [18] 32% | [19] 54.2% | [20] 61.5%
active: [17] 9.99%

CC1=C(COCCOC(=O)c2ccc(S(=O)(=O)F)cc2)C2=C(C)C3(CC3)[C@@](C)(O)C(=O)C2=C1
active: [1] -3.81% | [2] -78.2% | [3] -31.6% | [4] -19.9% | [5] 7.99% | [6] -19.3% | [7] -1.85% | [8] -16.9% | [10] -0.659% | [11] -23% | [12] -5.65% | [13] -24.3% | [14] 9.3% | [15] -83% | [16] 3.24% | [18] 6.93% | [19] -83.5%
inactive: [9] 76.4% | [17] 10.9% | [20] 29.6%

CC12OOC(C)(OO1)C2CCC(=O)NCCCNc1ccnc2cc(Cl)ccc12 (stereo not given)
active: [1] -12.2% | [2] -94.6% | [6] -100% | [7] -93.3% | [11] -42.2% | [14] -49.6% | [18] 3.56%
inactive: [3] 96.2% | [4] 91.9% | [5] 23.4% | [8] 114% | [9] 39% | [10] 94.9% | [12] 103% | [13] 67.1% | [15] 121% | [16] 93.8% | [17] 58.1% | [19] 106% | [20] 86.4%

O=C(/C=C/c1ccc(Br)cc1)c1nc2ccccc2n1Cc1ccc(Br)cc1
inactive: [5] 23.8% | [7] 16% | [8] 82.7% | [11] 35.5% | [12] 79.1% | [20] 22.5%
active: [1] -81.3% | [2] -42.9% | [3] -4.85% | [4] 8.28% | [6] -38.2% | [9] -9.14% | [10] -18% | [13] -18% | [14] -46.9% | [15] -66.2% | [16] -38.5% | [17] 3.68% | [18] -80.9% | [19] -89.6%
